An excerpt weighted towards active compounds, which were near 7.3% of everything screened.
ELG1 genotoxic: inducers of genotoxicity in HEK293T ELG1-luciferase cells; HEK293T ELG1-luciferase reporter, luminescence, 16 h; Potency, µM (top dose mostly 46 µM), without a hit: at the highest dose activity change, positive = activation, most hits filed as activators; actives 1.3% (n = 330,000); further: % of control where 0% means no effect; nearly all actives have a fitted effect of over 60% in size
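Genotoxic stress is detected as increased luminescence from luciferase-tagged ELG1 in HEK293T cells, measured with ONE-Glo after a 16 hr treatment at 37 °C.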
NPC1 prom act: activators of NPC1 promoter. Huh7 NPC1 promoter luciferase reporter, 24 h. actives 2.4% (n = 320,000). Potency, µM (series often up to 9.22 µM), for inactives: at the highest dose activation, actives largely listed as activators; further: % of control where 0% means no effect; nearly all actives have a fitted effect of over 60% in size
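Luciferase expression driven by the NPC1 promoter was measured in stably transfected Huh7 cells after a 24 h compound incubation, using a luciferase reagent and a luminescence read.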
SMN2 splice up: SMN2 splice variant enhancement | actives 2.8% (n = 210,000) | Potency, µM (series often up to 46.1 µM), inactives show at the top dose activity change, positive = activation, actives largely listed as activators | HEK293 SMN2-luciferase splicing reporter, luminescence, 30-36 h | AID 1458; further: % of control where 0% means no effect; nearly all actives have a fitted effect of over 55% in size
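qHTS luciferase splicing reporter: luminescence rises when SMN2 exon 7 is included in transfected HEK293 cells. Compound exposure lasted 30-36 h at 37C, with 4.5 mM final sodium butyrate as control, followed by a ONE-Glo read.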
FLuc counter: counter-screen for miR-21 project: firefly luciferase inhibitors or activators. P08659. actives 6.9% (n = 360,000). purified FLuc, Km substrates, luminescence inhibition. Potency, µM (titrated, usually from 57.5 µM), without a hit: at the highest dose activity change, negative = inhibition, hits mostly inhibitors;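 further: plate controls were vehicle for no effect and reference inhibitor for full effect; nearly all actives have a fitted effect of over 55% in size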
Target sequence (P08659 whole entry, looked up): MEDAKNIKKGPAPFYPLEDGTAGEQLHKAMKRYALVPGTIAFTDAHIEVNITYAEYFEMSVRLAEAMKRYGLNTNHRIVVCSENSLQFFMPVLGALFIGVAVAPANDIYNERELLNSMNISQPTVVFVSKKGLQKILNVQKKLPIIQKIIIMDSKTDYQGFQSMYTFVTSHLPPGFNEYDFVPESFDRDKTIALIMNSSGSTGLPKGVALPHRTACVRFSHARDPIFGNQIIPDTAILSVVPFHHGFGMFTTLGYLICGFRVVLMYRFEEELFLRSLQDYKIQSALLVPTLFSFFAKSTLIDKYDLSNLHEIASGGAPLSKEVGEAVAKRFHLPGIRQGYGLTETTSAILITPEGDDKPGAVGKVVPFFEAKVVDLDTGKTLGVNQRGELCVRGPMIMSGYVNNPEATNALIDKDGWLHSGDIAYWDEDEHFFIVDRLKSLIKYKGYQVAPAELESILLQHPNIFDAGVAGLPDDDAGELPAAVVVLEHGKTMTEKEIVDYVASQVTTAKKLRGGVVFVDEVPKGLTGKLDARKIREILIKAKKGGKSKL
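Biochemical qHTS of compounds, final roughly 60 µM downward over six points, against 10 nM purified firefly luciferase using Km concentrations of substrates (10 uM D-luciferin, 10 uM ATP) in Tris acetate pH 7.5 buffer; luminescence output.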
Rab9 prom act: Rab9 promoter activation. actives 2.8% (n = 320,000). Potency, µM (titrated, usually from 9.22 µM), for inactives: at the highest dose activation, negative = inhibition, actives largely listed as activators. Huh7 Rab9 promoter-luciferase reporter, luminescence, 24 h; further: % of control where 0% means no effect; nearly all actives have a fitted effect of over 60% in size
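Cells were plated at 1500 per well in reduced-serum medium with 10% FBS and left 2 h. Compound in DMSO was then added for 24 h at 37 °C. Reporter signal was read by luminescence after 10 min with luciferase detection reagent.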
uPA generation: cell surface uPA generation inhibition | cell surface uPA generation assay, qHTS | Potency, µM (titrated, usually from 38.3 µM), without a hit: top-dose activity change, negative = inhibition, actives largely listed as inhibitors | actives 0.31% (n = 330,000); active means well fitted inhibition curve with a large enough effect; inconclusive means small, poorly fitted or top-dose-only effect; inactive means no such curve, though single readings can be large or run the other way; tested in mouse RAW 264.7 cells; further: on the % scale 0 is the no-effect control and ±100 the full control effect; nearly all actives have a fitted effect of over 55% in size
Active calls of the source: *; ? = inconclusive; . = no result given; [ ] = remark or other dose. Unless noted, the call rests on the fitted dose curve; in most records, active means well fitted curve in the direction sought with a large enough effect; inconclusive means small, poorly fitted or top-dose-only effect, or another doubt; inactive means no such curve, though single readings can be large; an effect the other way counts as inactive or inconclusive. Potency means the concentration at half of the fitted maximal effect.

SMILES | ELG1 genotoxic | NPC1 prom act | SMN2 splice up | FLuc counter | Rab9 prom act | uPA generation
N#Cc1cc2c(nc1SCC(=O)Nc1sc3c(c1C#N)CCC3)CCC2 | 13% | ? | 5% | 2% | ? | 2%
Cc1nnc(CN(C)C(=O)c2cc(COc3ccc(C)c(C)c3)on2)o1 | 9% | 11% | . | ? | 17% | 0%
COc1ccc(OC)c(S(=O)(=O)N2CC=C(c3c(C)n(CC(=O)N4CCCC4)c4ccccc34)CC2)c1 | . | . | -14% | -2% | . | .
CCCC(=O)Nc1ccc2oc(-c3ccncc3)nc2c1 | 15% | -24% | -12% | ? | 15% | 1%
COc1ccc(C2=Nc3ccccc3OC2)cc1 | 0.52µM* | 1.6µM* | ? | 0.85µM* | 1.6µM* | -12%
Cc1cccc(/C(N)=N/OC(=O)CCCN2C(=O)c3ccccc3C2=O)c1 | 2% | -5% | 5% | -1% | 3% | 4%
COc1cc(NC(=O)CCc2c(C)nn(-c3ccc4nnc(C)n4n3)c2C)cc(OC)c1OC | . | . | . | -6% | . | .
CCN(CC)C(=O)CSc1nnc(COc2ccccc2)n1N | 0% | -4% | . | -2% | -8% | -6%
COc1cc(C2Nc3ccccc3NC3=C2C(=O)CC(C)(C)C3)cc(OC)c1OC(C)=O (stereo not drawn) | -6% | 7% | . | 1% | 4% | -1%
c1ccc2c(-n3cccn3)cccc2c1 | ? | ? | -4% | 15µM* | 24% | -1%
O=C(O)c1ccc(N/N=C/c2ccc(-c3cc(Cl)ccc3Cl)o2)cc1 | ? | ? | . | 9.5µM* | ? | 6%
O=c1oc(Nc2ccccc2Cl)nc2ccccc12 | 21µM* | 3.5µM* | ? | 15µM* | ? | ?
COc1ccc(-c2csc(C3=C(O)CN(C(C)C)C3=N)n2)cc1OC | ? | -3% | 7% | 11µM* | 4% | -13%
Fc1cccc(CSc2ccc(-c3ccc4c(c3)OCO4)nn2)c1 | 26% | 12% | ? | 11µM* | 17% | -27%
COc1ccc(S(=O)(=O)N/N=C(/C)c2ccco2)cc1 | ? | ? | . | 17µM* | 2.5µM* | 4%
Cc1cc(=O)[nH]c(SCC(=O)Nc2ccc3c(c2)OCCO3)n1 | -3% | -39% | . | 0% | -42% | -1%
CCOc1ccccc1NC(=O)C(Cc1ccccc1)NS(=O)(=O)c1ccc(Br)s1 (stereo not drawn) | . | . | 4% | -16% | . | .
O=C(Nc1cccc(C(=O)Nc2ccccc2C(=O)O)c1)c1cccc(Cl)c1 | . | . | . | . | . | 21%
CCOc1ccccc1CNC(=O)c1cccn1-c1nnc(N2CCCC2)s1 | . | . | . | -2% | . | .
Cc1cc2cc(CNC(=O)Nc3cccc(Cl)c3)ccc2n1C | 23µM* | 1% | -25% | -4% | 0% | 16%
COc1ccc(CC(=O)NNc2ncnc3c2cnn3-c2ccccc2)cc1 | 4% | -3% | 2% | 1% | -3% | -1%
CCC1CCc2c(sc(NC(=O)c3cnccn3)c2C(N)=O)C1 (stereo not drawn) | 15% | 26% | . | 2.4µM* | 25% | 2%
Cc1ccc(CSc2nnc3[nH]c(=O)cc(C)n23)cc1 | . | . | . | -2% | . | .
CC(=O)c1cccc(N/C=C\C(=O)c2ccc(C)cc2)c1 | 2.6µM* | 0.79µM* | 6.3µM* | 0.3µM* | 0.79µM* | -8%
Cc1onc(-c2ccccc2)c1C(=O)Oc1ccccc1 | -2% | 2% | . | 7% | -3% | -2%
SMILES | ELG1 genotoxic | NPC1 prom act | SMN2 splice up | FLuc counter | Rab9 prom act | uPA generation
Cc1ccnc(NC(=O)Nc2ccc3c(c2)N(C)C(=O)CS3)c1 | ? | 3.5µM* | 11µM* | 3µM* | 2.8µM* | 17%
Cc1cc(O)c(-c2cc(C(=O)NCc3ccc4c(c3)OCO4)[nH]n2)cc1C | 1% | 0% | -1% | 0% | 1% | 0%
CSc1nccc(N/N=C/c2ccccc2)n1 | ? | 1.6µM* | . | 2.7µM* | 1.4µM* | -3%
Cc1cc(C(=O)COC(=O)c2n[nH]c3ccccc23)c(C)n1CC1CCCO1 (stereo not drawn) | ? | 0.35µM* | -34% | ? | 0.32µM* | -6%
Cc1ccc(C(=O)N/N=C\c2cccs2)cn1 | -4% | 21% | 3% | 24µM* | 18% | -6%
COc1ccccc1NC(=O)c1ccc(C)c(S(=O)(=O)N2CCCCC2)c1 | -18% | 13% | . | ? | -4% | -2%
COc1ccc(CNC(=O)c2ccc(CS(=O)(=O)c3ccc(C)cc3)o2)cc1 | -4% | 2% | . | 0% | -5% | 8%
COC(=O)c1cc(-c2ccc3c(c2)OCO3)nc2ccccc12 | -6% | -10% | -23% | 17µM* | 1% | 0%
CCOCCCn1c(SCc2nc3ccccc3s2)nc2ccccc2c1=O | -8% | 15% | -109% | 17µM* | 16% | -5%
Clc1ccc(-c2cn3cccnc3n2)cc1 | 16µM* | 27% | -5% | 11µM* | ? | -8%
Cc1ccc2oc(=O)n(CCNC(=O)Nc3ccc(Cl)cc3)c2c1 | . | . | -9% | -2% | . | .
COC(=O)/C(Cc1cc(Br)c(OC)c(Br)c1O)=N/O | . | . | 13% | . | . | .
CCOC(=O)c1ccc(NC(=O)CN2C(=O)CSCC2=O)cc1 | 6% | 1% | -5% | 15µM* | 6% | -7%
COc1ccccc1CNC(=O)CCCc1nnc2n(CC(C)C)c(=O)c3sccc3n12 | . | . | . | -3% | . | .
Cc1ccccc1NC(=S)c1ccc2ccccc2n1 | ? | 23% | . | 13µM* | -2% | ?
Cc1ccc(C(=O)Nc2ccc(-c3csc(C)n3)cc2)cc1 | ? | 2.2µM* | 140% | ? | ? | -5%
COc1ccc(NC(=O)Nc2nnc(-c3ccncc3)s2)cc1 | -18% | 26% | -18% | ? | ? | 2%
COc1ccccc1NC(=O)COc1ccc2ccccc2c1 | 2% | 2% | . | 15µM* | 1% | 4%
CCCOC(=O)c1cc(NC(=O)/C=C/c2ccccc2)ccc1O | -8% | 0% | . | 15µM* | 0% | .
Cc1ccnc(N/N=C/c2ccccc2)n1 | ? | 2.5µM* | 13µM* | 7.6µM* | 1.3µM* | -11%
COc1ccc(NC(=O)c2csc(Cc3ccccc3)n2)cc1 | ? | 26% | -15% | 6.7µM* | ? | -2%
CCSc1nnc(NC(=O)c2ccc3ccccc3n2)s1 | ? | ? | 14µM* | 12µM* | ? | -8%
COc1ccc(CNC(=O)c2cc3c(=O)n(Cc4ccco4)ccc3nc2C)c(OC)c1 | . | . | . | -5% | . | .
COc1cc(N/N=C(\C)c2ccc(O)c(C)c2)nc(-c2ccccc2)n1 | -7% | -6% | . | 15µM* | -12% | 3%
O=C(CCN1C(=O)c2ccccc2C1=O)Nc1ccc(-c2cn3ccsc3n2)cc1 | ? | ? | ? | 2.7µM* | 2.2µM* | -6%
O=C(Cc1ccc(Br)cc1)OCC(=O)c1ccc2c(c1)OCCO2 | 4% | -4% | 16% | 17µM* | -2% | 1%
COc1cccc(C(=O)NCc2cn3ccsc3n2)c1 | 12% | 0% | 24% | -29% | -7% | -2%
Cc1cccc(OCC(=O)Nc2ccc3c(c2)nc(CCNC(=O)c2ccco2)n3C)c1 | . | . | -27% | ? | . | .
Cc1c(NC(=O)c2ccc(-c3ccccc3)cc2)cccc1C(=O)O | 0.29µM* | ? | . | 0.6µM* | ? | ?

Compound activity: PubChem BioAssay, National Center for Advancing Translational Sciences (NCATS)
